# In the library only some 21% were active in any assay of this set; here they are far more common.
# Pf growth 48h: Primary qHTS for delayed death inhibitors of the malarial parasite plastid, 48 hour incubation; P. falciparum luciferase growth in erythrocytes, 48 h; Potency, µM (series often up to 28.7 µM), without a hit: top-dose activity change, negative = inhibition, actives largely listed as inhibitors; 310,000 compounds, 5.9% hits; AID 504832, 2011; note: potency is the fitted concentration of half-maximal effect; % is set by controls: 0 for no effect and ±100 for the full control effect
#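 Firefly luciferase activity from engineered P. falciparum reports growth; inhibitors lower the luminescent signal. Cultures contained 2% hematocrit erythrocytes at 0.1% final parasitemia.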
# SARS PLP yeast: qHTS of Yeast-based Assay for SARS-CoV PLP; S. cerevisiae expressing SARS-CoV PLpro, growth rescue; 330,000 compounds, 0.19% hits; Potency, µM (doses to about 32.9 µM), for the others: top-dose activity, positive = growth rescue, hits mostly activators; calls by dose curve; note: potency is the fitted concentration of half-maximal effect; 0% is about no effect; nearly all actives have a fitted effect of over 55% in size
# Pf growth 96h: Primary qHTS for delayed death inhibitors of the malarial parasite plastid, 96 hour incubation; P. falciparum luciferase reporter growth, 96 h; Potency, µM (series often up to 28.7 µM), inactives show at the top dose activity change, negative = inhibition, most hits filed as inhibitors; 320,000 compounds, 6.9% hits; AID 504834, 2011; note: potency is the fitted concentration of half-maximal effect; % is set by controls: 0 for no effect and ±100 for the full control effect
#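 Delayed-death screen, second-generation endpoint: infected erythrocytes, 2% hematocrit, 0.05% parasitemia final; 96 hours at 37 C, 5% CO2; luciferase detection reagent; luminescence decrease equals reduced growth.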
# CHX counter: Cycloheximide Counterscreen for Small Molecule Inhibitors of Shiga Toxin | max response, % | cell reporter, cycloheximide protein synthesis inhibition counterscreen | 300,000 compounds, 12% hits; in the data active = max response mostly above about 13%, no sharp cut-off; inactive = mostly below about 14%; note: read at 38.3 µM for the half of the compounds with a filed dose; 0% is about no effect
# NS1 inh: qHTS Assay for Inhibitors of Influenza NS1 Protein Function; Potency, µM (top dose mostly 46.1 µM), for inactives: top-dose activity, positive = more growth; 270,000 compounds, 0.4% hits; AID 2326, 2010; calls by dose curve; note: potency is the fitted concentration of half-maximal effect; actives are rising curves; nearly all actives have a fitted effect of over 50% in size
#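 Read-out: OD600 growth recovery of NS1-expressing budding yeast. Cells grown overnight at 30C in -URA glucose medium, washed, resuspended and diluted 1:100 in 2% galactose assay medium, pH 6.0. Same strain lacking NS1 served as positive control.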
# Shiga toxin inh: A qHTS for Small Molecule Inhibitors of Shiga Toxin; inhibition, % at 38.7 µM; 290,000 compounds, 9.2% hits; Vero cells, Shiga toxin protein synthesis inhibition reporter; in the data active = inhibition mostly above about 28%, no sharp cut-off; inactive = mostly below about 43%; note: 0% is about no effect
# An asterisk follows results filed as active; ? = inconclusive; · = no result shown; ! = not active in a repeat; [ ] = another dose, or the depositor's remark. Unless noted, calls come from the whole dose curve; as a rule, active = well fitted inhibition curve with a large enough effect; inconclusive = small, poorly fitted or top-dose-only effect, or another doubt; inactive = no such curve, though single readings can be large or run the other way.
SMILES,Pf growth 48h,SARS PLP yeast,Pf growth 96h,CHX counter,NS1 inh,Shiga toxin inh
CC(O)CNc1ncnc2cc(-c3ccc(F)cc3)sc12 (stereo not given),41.0%,-1.3%,-14.3%,15.2*,0.6%,78.6*
Clc1ccc(SCc2cc(-c3ccc(Cl)cc3)on2)cc1,-1.6%,4.4%,37.6%,-2.3,3.5%,-20.9
COc1ccc(N(CC(=O)NCC2CCCO2)C(=O)CCC(=O)Nc2cc(C)on2)cc1OC (stereo not given),15.1%,1.7%,-24.2%,-6.8,2.4%,-12.5
CCCc1c(OCCCCc2nn[nH]n2)ccc(C(C)=O)c1O,?,-2.8%,10.7µM*!,-3.3,2.7%,-11.0
C#CCOCCOCCOCCNc1nc(N2CCOCC2)nc(N2CCN(C(=O)[C@H](Cc3cc4ccccc4[nH]3)n3cc([C@@H](N)Cc4ccc(O)cc4)nn3)CC2)n1,?,-1.2%,1.85µM*,5.3,-1.8%,-13.8
COC(=O)C1=C(c2ccc(F)cc2OCc2ccccc2)C[C@@H]2CC[C@H]1N2C(=O)NCCO,?,0.5%,?,·,·,·
CCC(Cc1ccccc1)NC(=O)CN(C)S(=O)(=O)c1ccc2c(c1)c(=O)n(C)c(=O)n2C (stereo not given),·,-5.1%,7.38µM*,-6.2,3.1%,-6.5
CCN(CC)S(=O)(=O)c1cccc(C(=O)N[C@H](C(=O)NCc2ccc(Cl)cc2)C(C)C)c1,?,9.9%,·,7.4,6.8%,4.1
C=C[C@@H]1c2cccc(C)c2N(S(=O)(=O)c2ccc(C)cc2)[C@H](c2ccc(OC(C)=O)cc2)C1(C#N)C#N,·,0.9%,·,·,·,·
Cc1ccc(-c2csc(NC(=O)COC(=O)c3cccc(S(=O)(=O)N4CCOCC4)c3)n2)cc1,80.3%,-6.8%,0.0%,22.4*,-15.0%,130.8*
NS(=O)(=O)c1ccc(NC(=O)C2Cc3ccccc3C(=O)O2)cc1 (stereo not given),15.6%,3.0%,-2.4%,0.9,1.4%,-12.2
CC1CCCN(C2(O)C(=O)Nc3c(C(F)(F)F)cccc32)C1 (stereo not given),4.15µM*,-0.2%,-12.5%,9.4*,2.7%,24.2
O=C(Nc1ccc2nc(-c3cccs3)c(-c3cccs3)nc2c1)NC1CC1,·,3.0%,9.28µM*,4.3,-1.0%,22.4
O=C(Nc1ccc(-c2cnco2)cc1)c1ccc(F)cc1F,0.0%,-2.5%,185.8%,33.6*,-1.7%,34.6*
O=C(Nc1cccc(S(=O)(=O)N2CCOCC2)c1)c1cn(-c2ccccc2)nc1-c1ccccc1,-28.4%,10.7%,10.4µM*,-1.3,-12.4%,-11.9
COc1cccc(CN2CC=C(c3ccc(F)cc3)CC2)c1,6.3%,-5.7%,?,-1.8,8.8%,-5.0
Cn1c(SCc2nc3ccccc3c(=O)[nH]2)nc2ccccc21,11.4%,-2.4%,-11.7%,17.2*,-4.8%,52.6
COc1cccc(-c2nn(-c3ccccc3)cc2C(=O)Nc2nccs2)c1,7.38µM*,-0.5%,?,7.9,?,12.2
Cc1cc(C)c2oc(C(=O)N3CCN(C)CC3)cc(=O)c2c1,-42.8%,-1.5%,?,-6.9,0.7%,0.7
CCOc1cc(C(=O)NC(C)C2CCCO2)cc(OCC)c1OCC (stereo not given),40.7%[1.15 µM],0.1%,11.7µM*,-3.9,0.4%,-8.1
Cc1[nH]c2ccccc2c1-c1nc(-c2ccc(Cl)cc2)nnc1-c1ccccc1,-5.8%,0.5%,52.1%,13.4,·,-1.3
O=C(CCC(=O)c1ccc(F)cc1)Nc1cc(Cl)cc(Cl)c1,41.4%,-0.2%,40.4%,5.8,-20.6%,13.3
Cc1nc(CS(=O)c2ccccc2)cc(N2CCOCC2)n1 (stereo not given),?,-0.3%,8.28µM*,-4.3,2.7%,-15.0
S=C(NCCc1ccc(Cl)cc1)NC1CCCCC1,-13.7%,-12.0%,?,55.6*,-122.5%,103.0*
O=C(OCC(=O)N1CCc2ccccc21)c1ccc[n+]([O-])c1,5.7%,-2.4%,?,-5.7,-3.7%,-3.6
SMILES,Pf growth 48h,SARS PLP yeast,Pf growth 96h,CHX counter,NS1 inh,Shiga toxin inh
N#CCC(=O)NN,4.7%,·,0.2%,·,·,·
CCOc1ccc(C(=O)/C=C/c2cn(CN3CCN(C)CC3)c3ccccc23)cc1,0.1%,-5.9%,?,30.6*,-30.5%,60.6*
COc1ccc(OC)c2sc(N3CCc4ccccc4C3)nc12,?,-9.6%,-1.0%,18.4,·,51.2
CS(=O)(=O)c1cnc2c(-c3ccsc3)cnn2c1N,78.6%,0.7%,139.9%,37.8*,0.9%,66.5*
CN(C)CCP(=O)(c1ccccc1)c1ccccc1,0.6%,0.5%,25.8%,-1.5,0.4%,-7.9
Cc1cc(C(=O)OC(C(=O)Nc2ccc(C)c(Cl)c2)c2ccccc2)c(C)o1 (stereo not given),10.4µM*,-13.6%,?,8.0,6.8%,-12.5
O=C(NN=C(Cc1ccccc1)Cc1ccccc1)c1ccc(F)cc1,-31.7%,-12.5%,13.1µM*,35.9*,-5.4%,76.6*
O=C(Nc1cc(Sc2nc3ccccc3s2)cc([N+](=O)[O-])c1)c1cccc(F)c1F,?,8.3%,-19.2%,4.2,25.0%,-3.3
Cc1[nH]c2ccccc2c(=O)c1SC(F)(F)C(F)C(F)(F)F (stereo not given),0.828µM*,-27.5%,3.29µM*,-2.7,-93.4%,12.9
CCCCn1c(N)c(N(CCOC)C(=O)COC(=O)C(C)Oc2ccc(Cl)cc2)c(=O)[nH]c1=O (stereo not given),-6.5%,28.2%,41.0%,·,·,·
CCOC(=O)c1ccc(NC(=O)NNC(=O)CCc2ccc(OC)cc2)cc1,?,7.1%,38.1%,-1.2,13.0%,-1.3
Cc1ccc(C(=O)CCC(=O)Nc2ccccc2C)c(C)c1,62.3%,-3.6%,130.6%,29.0*,-1.6%,12.2
Cc1ccc(-c2nc3ccccc3o2)cc1NC(=S)NC(=O)c1cccs1,103.8%,2.8%,35.8%,32.4*,-2.9%,97.6*
CCOCCCn1cc(C(=O)c2cc(Br)ccc2O)cc(C#N)c1=O,5.22µM*,-3.8%,?,-0.8,·,12.2
COC(=O)c1ccc(CSc2nc3c(c(=O)n2-c2ccc(Br)cc2)SCC3)o1,·,14.1%,9.28µM*,-3.6,-33.0%,-13.5
Cc1cc(C(=O)N(C)Cc2c(F)cccc2Cl)c2ccccc2n1,-21.5%,-0.8%,-2.3%,-3.1,-7.2%,-4.5
CCOC(=O)Nc1cccc(Cl)c1C,1.5%,-1.3%,-1.9%,-3.7,0.2%,7.0
COc1ccc(CN(C)C(=O)c2ccc(OCC(=O)N3CCOCC3)c(OC)c2)cc1,-0.7%,-2.6%,?,·,·,·
O=C(NCCc1ccc(Cl)cc1)C12CC3CC(CC(O)(C3)C1)C2,19.7%,0.0%,-2.3%,19.3*,12.7%,16.7
CCC(=O)c1cn(Cc2ccccc2C#N)c2ccccc12,·,-10.0%,?,-1.0,-30.4%,-5.6
COC(=NC(C)C)NC(C)C,-3.9%,-1.2%,41.8%,-1.9,-1.4%,-3.9
O=C(O)C1C2CCC(O2)C1C(=O)NCc1ccc(Cl)cc1 (stereo not given),20.5%,2.8%,31.2%,-2.3,0.5%,-5.2
COc1ccc(/C=N/N=C(/N)N[N+](=O)[O-])c(OC)c1,79.7%,-3.3%,83.4%,28.9*,-7.6%,28.9*
COc1ccccc1-c1cc(C(=O)Nc2cccnc2Cl)no1,9.2%,2.0%,21.5%,-6.6,-2.0%,-10.3

# Compound activity (PubChem BioAssay)
